# Source: PubChem BioAssay (NCATS)
# Results filed as inconclusive are left out. Calls of active or inactive are those of the source. Calls follow the shape of the dose curve; as a rule, active = well fitted curve in the direction sought with a large enough effect; inconclusive = small, poorly fitted or top-dose-only effect, or another doubt; inactive = no such curve, though single readings can be large; an effect the other way counts as inactive or inconclusive.
# Assay: qHTS of pediatric cancer cell lines to identify multiple opportunities for drug repurposing: Confirmatory screen for NB1643 cells (AID 1347109); also: nearly all actives have a fitted effect of over 45% in size;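 as to activity change, negative = cytotoxic: plate controls were DMSO for no effect and bortezomib for full effect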
# Conditions: NB1643 neuroblastoma cell viability; series mostly up to 45.9 µM; activity change, negative = cytotoxic: at the top concentration
# Outline: (§1)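 Cells (500-1,000/well) rested 5 h, then received compounds for 48 h; metabolically active cells were measured by CellTiter-Glo luminescence. Final concentrations spanned up to 46 µM (MIPE, 11-point) or 0.59 nM-46 µM (NPC, 8-point) in primary screens, 11-point in follow-ups.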
# Potency is read from the fitted curve at half-maximal effect.
SMILES,Potency,"activity change, negative = cytotoxic"
COc1cccc2c1C(=O)c1c(O)c3c(c(O)c1C2=O)C[C@@](O)(C(=O)CO)C[C@@H]3O[C@H]1C[C@H](N)[C@H](OC2CCCCO2)[C@H](C)O1 (stereo not given in full),1650 nM (active),
COC(=O)[C@@H]1[C@H]2C[C@@H]3c4[nH]c5ccccc5c4CCN3C[C@@H]2CC[C@@H]1O,,2.96% (inactive)
N#CNC(=NCCCCCCOc1ccc(Cl)cc1)Nc1ccncc1,14.7 nM (active),
CC(C)C[C@H](NC(=O)CNC(=O)c1cc(Cl)ccc1Cl)B1OC(=O)CC(CC(=O)O)(C(=O)O)O1 (stereo not given in full),261 nM (active),

# Assay: qHTS of pediatric cancer cell lines to identify multiple opportunities for drug repurposing: Confirmatory screen for A673 cells (AID 1347110);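 also: cells exposed to compound for 48 h before the viability read; nearly all actives have a fitted effect of over 65% in size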;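 as to activity change, negative = cytotoxicity: plate controls were DMSO neutral control for no effect and bortezomib positive control for full effect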
# Conditions: A673 Ewing sarcoma cell viability; series mostly up to 45.9 µM; activity change, negative = cytotoxicity: at the top concentration
# Outline: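 Forty-eight-hour viability assay. Follow-up compounds ran at 11-point dilutions; positive control bortezomib at 2.3 uM final, neutral control DMSO.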
SMILES,"activity change, negative = cytotoxicity",Potency
CC(C(C)N1CC(=O)NC(=O)C1)N1CC(=O)NC(=O)C1 (stereo not given),-12% (inactive),
COc1cccc2c1C(=O)c1c(O)c3c(c(O)c1C2=O)C[C@@](O)(C(=O)CO)C[C@@H]3O[C@H]1C[C@H](N)[C@H](OC2CCCCO2)[C@H](C)O1 (stereo not given in full),,2610 nM (active)
C[C@@]12C(=O)OC(=O)[C@@]1(C)C1CCC2O1,,9270 nM (active)
CS(=O)(=O)N1CCc2c(-c3cnc(N)nc3)nc(N3CCOCC3)nc21,,4140 nM (active)
COC(=O)[C@@H]1[C@H]2C[C@@H]3c4[nH]c5ccccc5c4CCN3C[C@@H]2CC[C@@H]1O,9.82% (inactive),
C=CC(=O)Nc1cccc(Nc2nc(NC3CCC(N(C)C)CC3)nc3c2ncn3C(C)C)c1 (stereo not given),,737 nM (active)
COc1ccc(C(C)=O)c(O)c1,12.9% (inactive),
N#CNC(=NCCCCCCOc1ccc(Cl)cc1)Nc1ccncc1,,11.7 nM (active)
CC(C)C[C@H](NC(=O)CNC(=O)c1cc(Cl)ccc1Cl)B1OC(=O)CC(CC(=O)O)(C(=O)O)O1 (stereo not given in full),,293 nM (active)
CNC(=O)c1cccc(-c2ccc3c(N4CCOC[C@H]4C)nc(N4CCOC[C@H]4C)nc3n2)c1,,1470 nM (active)

# Assay: qHTS of pediatric cancer cell lines to identify multiple opportunities for drug repurposing: Confirmatory screen for SK-N-MC cells (AID 1347111);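 also: cells exposed to compound for 48 h before the readout; nearly all actives have a fitted effect of over 70% in size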;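 as to activity change, negative = cytotoxic: plate controls were DMSO for no effect and bortezomib for full effect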
# Conditions: SK-N-MC cell viability; series mostly up to 45.9 µM; activity change, negative = cytotoxic: at the top concentration
# Outline: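 Seed 500-1,000 cells/well; rest 5 h at 37 degrees C. Pin-transfer compounds, 11-point titration. Incubate 48 h. Add CellTiter-Glo, 15 min RT, read luminescence.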
SMILES,Potency,"activity change, negative = cytotoxic"
CC(C(C)N1CC(=O)NC(=O)C1)N1CC(=O)NC(=O)C1 (stereo not given),2930 nM (active),
COc1cccc2c1C(=O)c1c(O)c3c(c(O)c1C2=O)C[C@@](O)(C(=O)CO)C[C@@H]3O[C@H]1C[C@H](N)[C@H](OC2CCCCO2)[C@H](C)O1 (stereo not given in full),737 nM (active),
C[C@@]12C(=O)OC(=O)[C@@]1(C)C1CCC2O1,6570 nM (active),
CS(=O)(=O)N1CCc2c(-c3cnc(N)nc3)nc(N3CCOCC3)nc21,2610 nM (active),
COC(=O)[C@@H]1[C@H]2C[C@@H]3c4[nH]c5ccccc5c4CCN3C[C@@H]2CC[C@@H]1O,,-23.9% (inactive)
C=CC(=O)Nc1cccc(Nc2nc(NC3CCC(N(C)C)CC3)nc3c2ncn3C(C)C)c1 (stereo not given),2610 nM (active),
COc1ccc(C(C)=O)c(O)c1,,-35.2% (inactive)
N#CNC(=NCCCCCCOc1ccc(Cl)cc1)Nc1ccncc1,14.7 nM (active),
CC(C)C[C@H](NC(=O)CNC(=O)c1cc(Cl)ccc1Cl)B1OC(=O)CC(CC(=O)O)(C(=O)O)O1 (stereo not given in full),131 nM (active),
CNC(=O)c1cccc(-c2ccc3c(N4CCOC[C@H]4C)nc(N4CCOC[C@H]4C)nc3n2)c1,1040 nM (active),

# Assay: qHTS of pediatric cancer cell lines to identify multiple opportunities for drug repurposing: Confirmatory screen for BT-12 cells (AID 1347112);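 also: viability read after 48 h of compound exposure; nearly all actives have a fitted effect of over 55% in size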; as to activity change, negative = cytotoxic: % is scaled to controls: 0 for no effect and ±100 for the full control effect
# Conditions: BT-12 rhabdoid tumor cells, viability; series mostly up to 45.9 µM; activity change, negative = cytotoxic: at the top concentration
# Outline: as §1
SMILES,"activity change, negative = cytotoxic",Potency
CC(C(C)N1CC(=O)NC(=O)C1)N1CC(=O)NC(=O)C1 (stereo not given),-7.72% (inactive),
COc1cccc2c1C(=O)c1c(O)c3c(c(O)c1C2=O)C[C@@](O)(C(=O)CO)C[C@@H]3O[C@H]1C[C@H](N)[C@H](OC2CCCCO2)[C@H](C)O1 (stereo not given in full),,10400 nM (active)
C[C@@]12C(=O)OC(=O)[C@@]1(C)C1CCC2O1,,8270 nM (active)
COC(=O)[C@@H]1[C@H]2C[C@@H]3c4[nH]c5ccccc5c4CCN3C[C@@H]2CC[C@@H]1O,-0.626% (inactive),
C=CC(=O)Nc1cccc(Nc2nc(NC3CCC(N(C)C)CC3)nc3c2ncn3C(C)C)c1 (stereo not given),,1170 nM (active)
COc1ccc(C(C)=O)c(O)c1,-8.78% (inactive),
CC(C)C[C@H](NC(=O)CNC(=O)c1cc(Cl)ccc1Cl)B1OC(=O)CC(CC(=O)O)(C(=O)O)O1 (stereo not given in full),,414 nM (active)

# Assay: qHTS of pediatric cancer cell lines to identify multiple opportunities for drug repurposing: Confirmatory screen for LAN-5 cells (AID 1347113); also: nearly all actives have a fitted effect of over 65% in size; as to activity change, negative = cytotoxicity: % is scaled to controls: 0 for no effect and ±100 for the full control effect
# Conditions: LAN-5 neuroblastoma cell viability; series mostly up to 45.9 µM; activity change, negative = cytotoxicity: at the top concentration
# Outline: as §1
SMILES,"activity change, negative = cytotoxicity",Potency,outcome
CC(C(C)N1CC(=O)NC(=O)C1)N1CC(=O)NC(=O)C1 (stereo not given),-17.8% (inactive),,
COc1cccc2c1C(=O)c1c(O)c3c(c(O)c1C2=O)C[C@@](O)(C(=O)CO)C[C@@H]3O[C@H]1C[C@H](N)[C@H](OC2CCCCO2)[C@H](C)O1 (stereo not given in full),,1170 nM (active),
CS(=O)(=O)N1CCc2c(-c3cnc(N)nc3)nc(N3CCOCC3)nc21,,1170 nM (active),
COC(=O)[C@@H]1[C@H]2C[C@@H]3c4[nH]c5ccccc5c4CCN3C[C@@H]2CC[C@@H]1O,,,inactive
C=CC(=O)Nc1cccc(Nc2nc(NC3CCC(N(C)C)CC3)nc3c2ncn3C(C)C)c1 (stereo not given),,827 nM (active),
COc1ccc(C(C)=O)c(O)c1,6.23% (inactive),,
N#CNC(=NCCCCCCOc1ccc(Cl)cc1)Nc1ccncc1,,11.7 nM (active),
CC(C)C[C@H](NC(=O)CNC(=O)c1cc(Cl)ccc1Cl)B1OC(=O)CC(CC(=O)O)(C(=O)O)O1 (stereo not given in full),,233 nM (active),
CNC(=O)c1cccc(-c2ccc3c(N4CCOC[C@H]4C)nc(N4CCOC[C@H]4C)nc3n2)c1,,2330 nM (active),
